Screens (PubChem)
MCF10A rereplic – DNA re-replication induction in MCF 10a cells; Potency, µM (highest dose often 46.1 µM), for inactives: at the top dose activity, positive = re-replication, actives largely listed as activators; MCF 10A DNA re-replication, Hoechst nuclear intensity, 48 h; actives 2.9% (n = 350,000); also: % of control where 0% means no effect; nearly all actives have a fitted effect of over 50% in size
SW480 rereplic – induces DNA re-replication in SW480 colon adenocarcinoma cells | Potency, µM (doses to about 46.1 µM), inactives show top-dose re-replication activation, most hits filed as activators | actives 1.8% (n = 340,000) | SW480 DNA re-replication, Hoechst DNA content imaging, 48 h; also: % of control where 0% means no effect; nearly all actives have a fitted effect of over 55% in size
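Per well, 250 cells were exposed to pinned compound for 48 hr. Nuclear DNA was visualised with Hoechst (40 min, 37 C) and total object intensity recorded by fluorescence scanning.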
HT1080 IDH1KD tx – toxicity to HT-1080 IDH1 knockdown cells (counter line); HT-1080 IDH1 knockdown viability, ATP luminescence, 48 h; actives 2% (n = 360,000); Potency, µM (titrated, usually from 46.1 µM), without a hit: at the top dose activity, negative = toxicity, most hits filed as cytotoxic;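 also: 0% = DMSO wells and -100% = cell-free medium wells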
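HT-1080-IDH1KD cells (IDH1 knocked down), 750/well in RPMI with 5% FBS, treated with compound 48 h at 37 degrees C. Viability by CellTiter-Glo luminescence, normalised to DMSO and no-cell wells; concentration-response curves classed.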
KB-V1 cytotox – KB-V1 MDR subline cytotoxicity; KB-V1 MDR cells viability, CellTiter-Glo, 72 h; Potency, µM (titrated, usually from 46.1 µM), most hits filed as cytotoxic; actives 3.4% (n = 400,000); also: % is scaled to controls: 0 for no effect and ±100 for the full control effect; nearly all actives have a fitted effect of over 60% in size
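Cytotoxicity toward P-gp-expressing KB-V1 cells was determined as loss of CellTiter-Glo luminescence after 72 h at 37 degrees C. Compounds were tested in quantitative HTS format across a concentration range, with curves fitted to normalized data.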
HT1080NT lethal – kills 2HG-producing HT-1080-NT fibrosarcoma cells. HT-1080-NT fibrosarcoma viability, CellTiter-Glo ATP luminescence, 48 h. Potency, µM (highest dose often 46.1 µM), for inactives: top-dose activity, negative = less viability, hits mostly cytotoxic. actives 1.6% (n = 360,000);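 also: NT is the 2HG producing partner of a matched IDH1 knockdown line; 0% = DMSO-treated cells and -100% = media-only wells without cells; nearly all actives have a fitted effect of over 55% in size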
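HT-1080-NT; 750 cells/well; 5% FBS RPMI; 48 h compound, 37 degrees C; CellTiter-Glo luminescence; curve fitting and curve-class assignment.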
KB-3-1 cytotox – kills parental KB-3-1 adenocarcinoma cells | KB-3-1 viability, CellTiter-Glo ATP luminescence, 72 h | Potency, µM (highest dose often 46.1 µM), usual class: cytotoxic | actives 1.4% (n = 400,000); also: % is scaled to controls: 0 for no effect and ±100 for the full control effect; nearly all actives have a fitted effect of over 60% in size
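Cytotoxicity in the drug-sensitive parental line KB-3-1 was scored as loss of CellTiter-Glo luminescence following 72 h incubation with compound. Values come from curve fitting of normalized concentration-response data.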
* hit, by the source's call; i = inactive; u = inconclusive; x = not tested or not shown; ! = a repeat was not active; [ ] = another dose, or the depositor's remark. Rows were chosen to be rich in hits. Some 7.9% of all compounds tested hit in one or more screens of this group. Calls follow the shape of the dose curve; as a rule, active = well fitted curve in the direction sought with a large enough effect; inconclusive = small, poorly fitted or top-dose-only effect, or another doubt; inactive = no such curve, though single readings can be large; an effect the other way counts as inactive or inconclusive. Potency is read from the fitted curve at half-maximal effect.

SMILES	MCF10A rereplic	SW480 rereplic	HT1080 IDH1KD tx	KB-V1 cytotox	HT1080NT lethal	KB-3-1 cytotox
Cc1cc(C)nc(NS(=O)(=O)c2ccc(NC(=O)COc3ccc(C(C)(C)C)cc3)cc2)n1	x	x	x	i	x	i
N#Cc1nc(/C=C/c2ccc(F)cc2)oc1N1CCN(c2ccccc2)CC1	x	x	x	i	x	i
O=S(=O)(NC1CCCCC1N1CCN(c2ccc(F)cc2)CC1)c1ccccc1 (stereo not given)	26µM*	3%	-11%	i	0%	i
CC(C)c1ccc(NC(=S)NN(c2ccccc2)c2ccccc2)cc1	u	u	-9%	21µM*	-11%	i
C[C@H]1CN([C@@H](C)CO)C(=O)CCCn2nncc2CO[C@H]1CN(C)S(=O)(=O)c1ccc(C#N)cc1	x	x	11%	i	-2%	i
CCc1ccc(-c2cc(C)no2)cc1S(=O)(=O)N1CCN(c2ccccn2)CC1	11%	-3%	-9%	u	u	u
CCOC(=O)CC(NC(=O)c1cc2cc(Cl)ccc2oc1=O)c1ccc(C)cc1 (stereo not given)	x	x	x	i	x	i
CCOc1ccc(NC(=O)CSc2ncc(-c3ccc(F)cc3)n2Cc2ccco2)cc1	u	u	-30%	i	-25%	i
Cn1c(=O)c2c(nc(NCc3ccco3)n2C)n(C)c1=O	-5%	-1%	-7%	i	8%	i
CCOc1ccc2nc(N(CCN(CC)CC)C(=O)/C=C/c3cccs3)sc2c1	u	29µM*	-20%	i	-28%	i
COc1cccc(N=c2oc3ccccc3cc2-c2nc3ccccc3[nH]2)c1	11%	19%	u	18µM*	u	i
Cc1ccc(SCc2nc(-c3ccc(C(=O)NCC(C)c4ccccc4)cc3)oc2C)cc1 (stereo not given)	x	x	x	i	x	u
Cc1ccc(N(CC(=O)Nc2ccc3c(c2)OCCO3)S(=O)(=O)c2c(C)noc2C)cc1	-3%[9.22 µM]	-1%	-10%	u	-15%	i
C[C@@H]1CN([C@@H](C)CO)C(=O)c2cc(NC(=O)Nc3ccc(F)cc3)ccc2O[C@@H]1CN(C)Cc1ccc(Oc2ccccc2)cc1	7%	u	16µM*	u	u	i
CCOC(=O)c1[nH]c2ccccc2c1NC(=O)c1ccccc1OCC	x	x	x	u	x	1.6µM*
Cc1ccc(Sc2ccc(/C=N/O)cc2[N+](=O)[O-])cc1	21µM*	u	u	i	u	i
Cn1c(NCc2ccncc2)nc2cc(-c3ccsc3)sc2c1=O	x	x	6%	i	3%	i
CN(C)CCNC(=O)c1sc2nc(-c3ccccc3)cc(C(F)(F)F)c2c1N	u	u	18µM*	u	23µM*	u
O=C(CCCc1ccccc1)NC(c1ccco1)c1cc(Cl)c2cccnc2c1O (stereo not given)	x	x	x	i	x	u
O=C1c2ccccc2-c2onc3ccc(Oc4ccccc4)c1c23	u	9%	4.1µM*	23µM*	-13%	u
Cc1ccc(C(=O)Nc2cccc([N+](=O)[O-])c2)cc1S(=O)(=O)Nc1ccc(C(=O)O)cc1	u	1%	5%	i	9%	i
COc1ccc(-n2nnnc2C(c2cccs2)N2CCN(C/C=C/c3ccccc3)CC2)cc1 (stereo not given)	x	x	u	i	u	i
Cc1ccc(C)c(NC(=S)NNC(=O)c2cc3c(s2)CCC(C)C3)c1 (stereo not given)	u	-2%	12%	i	3%	i
COc1cc(Cl)c(C)cc1NC(=O)Cn1ncc2c(=O)oc3ccccc3c21	x	x	x	i	x	i
CC1(c2ccc(Cl)cc2Cl)NC(=O)N(CC(=O)NCCC2=CCCCC2)C1=O (stereo not given)	x	x	1%	u	1%	i
SMILES	MCF10A rereplic	SW480 rereplic	HT1080 IDH1KD tx	KB-V1 cytotox	HT1080NT lethal	KB-3-1 cytotox
C/C(=N\NC(=O)c1cccnc1)c1cc(C)oc1C	7%	21µM*	-1%	i	-2%	i
Cc1cc(Br)ccc1NC(=O)c1ccc(NS(=O)(=O)c2c(C)noc2C)cc1	x	x	x	i	x	i
Cc1ccc(C(=O)Nc2ccc(S(=O)(=O)N3CCc4ccccc4C3)cc2)o1	4%	-1%	u	15µM*	-5%	i
COc1ccc(-c2nc(NC(=O)C3CC(=O)N(c4ccc5c(c4)OCCO5)C3)sc2C)cc1 (stereo not given)	3.3µM*	4.1µM*	u	u	u	13µM*!
CCC(=O)Nc1c(C#N)c2nc3ccccc3nc2n1-c1ccccc1C	5%	-1%	4%	i	8%	i
Cc1cc(N2CCN(c3ccccc3)CC2)nc(-n2nc(C)cc2C)n1	u	u	1.1µM*	2.6µM*	0.71µM*	i
O=C(NCCO)c1ccc2nc(-c3ccco3)c(-c3ccco3)nc2c1	-5%	-1%	-16%	i	-19%	i
COc1cccc(-c2cc(C(F)(F)F)n3nc(-c4ccc(C)cc4)cc3n2)c1	x	x	x	i	x	u
COc1cc(/C=N/N=C(/N)c2nonc2N)cc(Br)c1OCc1ccccc1C	13µM*	1%	u	i	u	i
Cc1ccc(S(=O)(=O)Nc2ccc(Cl)cn2)cc1	-1%	4%	4%	i	3%	i
Oc1ccccc1C=NNC(=S)NC1CC2C=CC1C2 (stereo not given)	x	x	u	u	-7%	u
CCOc1ccccc1N(C)S(=O)(=O)c1ccc2c(c1)CC(C)N2C(=O)C1CC1 (stereo not given)	u	u	15µM*	u	u	i
Cc1cc(C(=O)CSc2nnc(-c3ccncc3)n2-c2ccccc2)c(C)n1C	0%	0%	-3%	i	0%	i
O=C(CN1CCC(c2nc3ccccc3s2)CC1)NCc1cccs1	5%	17%	u	i	10µM*	i
C[C@@H]1CN([C@H](C)CO)C(=O)c2cc(NC(=O)Nc3ccc(F)cc3)ccc2O[C@@H](C)CCCCO[C@H]1CN(C)Cc1ccc(C(=O)O)cc1	x	x	4%	u	-1%	i
CCN(CC)c1ccc2c(C)cc(=O)oc2c1	26µM*	u	x	u	x	i
Cc1n(Cc2ccccc2)c2ccccc2[n+]1Cc1ccccc1	16%	1%	u	i	-16%	6.5µM*
N=c1c(C(=O)NCc2ccccc2)cc2c(=O)n3ccccc3nc2n1CCCN1CCOCC1	3.7µM*	9.2µM*	-14%	i	-4%	u
CC(C)c1ccc(/C=C/C(=O)NC(=S)NN2CCOCC2)cc1	3%	u	-5%	i	-9%	i
CCn1c(C)c(C2=CCN(S(=O)(=O)c3ccccc3)CC2)c2ccccc21	u	u	-6%	10µM*	-6%	u
COC(=O)C1=C(C)N(c2ccc(C(=O)OC)cc2)C(=O)C1	6%	-5%	0%	i	-6%	i
CCc1ccc(-c2cc(C)no2)cc1S(=O)(=O)NCCCN1CCN(c2ccccc2)CC1	u	u	u	i	18µM*	u
